Among the data in PubChem BioAssay AID504832 (National Center for Advancing Translational Sciences (NCATS), 2011) are Potency and activity change, negative = inhibition values, retold here.

The structures appear in SMILES notation. The campaign covered roughly 310,000 compounds. About 18,000 (5.8%) were called active. A call without a number means that no potency is given here. Another 22% or so got no clear call; they are omitted. Only a selection was taken, and actives are over-represented in it overall. A number with no mark means an inactive call. The call rests on the fitted dose curve; in most records, active means well fitted inhibition curve with a large enough effect; inconclusive means small, poorly fitted or top-dose-only effect, or another doubt; inactive means no such curve, though single readings can be large or run the other way.
Potency means the concentration at half of the fitted maximal effect.

This assay can be described thus: Primary qHTS for delayed death inhibitors of the malarial parasite plastid, 48 hour incubation. As to conditions: P. falciparum luciferase growth in erythrocytes; series mostly up to 28.7 µM. In outline: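 Erythrocytes infected with P. falciparum carrying an integrated firefly luciferase reporter (2% hematocrit, 0.1% parasitemia final) were exposed to compounds in RPMI 1640 with 0.5% Albumax at 37 C, 5% CO2. Growth inhibition was scored as reduced luminescence.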
(In general: qHTS replaces the single test concentration by a dilution series.)
`CCN(CC)CCOc1ccc2c(c1)C(=NNC(=O)c1ccccn1)c1cc(OCCN(CC)CC)ccc1-2`: the Potency is 0.37 µM (active).

Regarding `Cc1ccc(Nc2nc(N)nc(CN3CCN(Cc4ccccc4)CC3)n2)cc1Cl`, the Potency result was “inactive”.

`S=C(NCc1ccc(Cl)cc1)NC1CCCCC1`: the Potency entry is “inactive”.

For the molecule `O=C(O)c1ccc(NC(=O)c2ccc(COc3ccc(Cl)cc3)o2)cc1`, the Potency entry is “inactive”.

Turning to `CN1CCN(c2ccc(NC(=O)c3ccc4c(c3)[nH]c(=O)n4Cc3ccc(F)cc3)cc2)CC1`, the Potency is 11.7 µM (active).

Take `Cc1ccc(C(=O)COC(=O)CCN2C(=O)C3C4CCC(C4)C3C2=O)cc1C` (centres undefined): the Potency entry was “inactive”.

In the case of `CCOc1ccc(NC(=O)NNC(=O)c2ccc(Cl)cc2Cl)cc1`, the Potency entry was “inactive”.

Consider `CCOC(=O)C1CCN(Cc2c(C(=O)N3CCOCC3)nc3c(C)cccn23)CC1`, for which the Potency result is “inactive”.

On to `CCOC(=O)C1=C(C)N=C2c3ccccc3C(=O)C2C1c1ccc(Br)cc1` (centres undefined), for which the Potency was 9.28 µM (active).

In the case of `CN(C)[C@@H]1C(=O)C(C(N)=O)=C(O)[C@@]2(O)C(=O)C3=C(O)c4c(O)ccc(Cl)c4[C@@H](O)[C@H]3C[C@@H]12`, the Potency was 2.08 µM (active).

With `CCc1cc(C(N)=O)c(NC(=O)c2ccc(OC)cc2)s1`, the Potency result is “inactive”.

For `CN(C)CCCN=Cc1c(O)n(Cc2ccco2)c(=O)[nH]c1=O`, the Potency result was “inactive”.

On to `CC(C)=CCCC1(C)C=Cc2c(ccc3c2[nH]c2cc(O)c(C)cc23)O1` (centres undefined), for which the Potency is 9.28 µM (active).

For `O=C(CCCCO)c1ccc(O)c(Cl)c1`, the Potency entry is “inactive”.

In the case of `CCOC(=O)C1=C(C)NC(=S)NC1c1cccs1` (centres undefined), the Potency entry was “inactive”.

Turning to `COc1ccc(C(=O)COC(=O)Cn2cnc3c2c(=O)n(C)c(=O)n3C)c(OC)c1`, the Potency entry was “inactive”.

`CCCCn1c(SCC(=O)N2CCOCC2)nc2c1c(=O)n(C)c(=O)n2C`: the Potency result is “inactive”.

As for `N#Cc1ccc(C(c2nnnn2CCc2ccccc2)N2CCCCCC2)cc1` (centres undefined), the Potency is 1.65 µM (active).

In the case of `Cn1cncc1COC(=O)c1ccc(Cl)cc1`, the Potency entry is “inactive”.

Take `COCCN(CCOC)c1nc(N)c2c(N)nc3c(c2c1C#N)CC(=O)N3Cc1ccc(Cl)cc1`: the Potency was 1.65 µM (active).

As to `Cc1cccc(N2CCN(c3ccc(NC(=O)/C=C\C(=O)O)cc3)CC2)c1`, the Potency is 8.28 µM (active).

`CC(=O)NC(CC(=O)Nc1cccc(S(=O)(=O)N2CCCC2)c1)c1ccccc1` (centres undefined): the Potency result was “inactive”.

For `COc1ccccc1N1CC(C(=O)NCCN2C(=O)S/C(=C\c3cccnc3)C2=O)CC1=O` (centres undefined), the Potency entry is “inactive”.

For the molecule `COC(=O)c1ccc(OCC(O)CN(CCO)CC(O)Cn2ccc3ccccc32)cc1` (centres undefined), the Potency entry was “inactive”.

For `CCOC(=O)c1nnn(-c2nonc2-n2cccc2)c1CN1CCOCC1`, the Potency is 7.38 µM (active).

In the case of `CCCCCCCCC(=O)NCCOc1ccccc1`, the Potency result is “inactive”.

`CC1CCN(C(=O)/C(=C\c2ccccc2F)NC(=O)c2ccccc2)CC1`: the Potency entry was “inactive”.

Turning to `COc1ccc(NC(=O)CCCC2CCCCC2)c(OC)c1`, the Potency result was “inactive”.

Consider `O=c1cc(CO)oc(CN2CCC(Cc3ccccc3)CC2)c1O`, for which the Potency result is “inactive”.

As to `Cc1c(C)c(C)c(S(=O)(=O)N2CCC3(CC2)OCCO3)c(C)c1C`, the Potency entry is “inactive”.

As for `CN(CC(=O)O)S(=O)(=O)c1ccc2oc3ccccc3c2c1`, the Potency result is “inactive”.

`Cc1ccc(-n2ncc3c2CCCC3NC(=O)c2cnccn2)cc1C` (centres undefined): the Potency result was “inactive”.

`Cc1cc(C)c2nc(N3CCC(C(=O)NCCN4CCOCC4)CC3)sc2c1`: the Potency entry was “inactive”.

On to `Cc1n[nH]c(=O)c2c(NC(=O)CSc3cc(Cl)ccc3Cl)oc(C)c12`, for which the Potency result was “inactive”.

In the case of `O=C(C1CCC1)N1CCN(c2ccccc2)CC1`, the Potency entry is “inactive”.

Regarding `Cn1nccc1C(=O)N1CCCC(C(=O)c2ccc(Oc3ccccc3)cc2)C1` (centres undefined), the Potency result is “inactive”.

Regarding `COc1ccccc1N1CCN(/N=C/c2ccc(O)cc2O)CC1`, the Potency result was “inactive”.

On to `Cc1ccc(CNC(=O)Cn2cnc(S(=O)(=O)N3CCCCC3)c2)o1`, for which the Potency entry is “inactive”.

With `Cc1ccc(/C=N/NC(=O)CNC(=O)COc2ccccc2)o1`, the Potency entry was “inactive”.

`CC[C@]1(O)CC2CN(CCc3c([nH]c4ccccc34)[C@@](C(=O)OC)(c3cc4c(cc3OC)N(C=O)[C@H]3[C@@](O)(C(=O)OC)[C@H](OC(C)=O)[C@]5(CC)C=CCN6CC[C@]43[C@@H]65)C2)C1` (some centres undefined): the Potency was 0.147 µM (active).

Regarding `C/C(=C\c1ccco1)C1Nc2cccc3cccc(c23)N1`, the Potency result was “inactive”.

Consider `Cc1ccc(S(=O)(=O)CC(=O)Nc2sc(C)c(C)c2C(N)=O)cc1`, for which the Potency entry was “inactive”.

Consider `O=C(NCc1ccncc1)C1CCCN(S(=O)(=O)c2ccc(Br)cc2)C1` (centres undefined), for which the Potency entry is “inactive”.

In the case of `NNC(=O)c1nnn(-c2nonc2N)c1CN1CCCC1`, the Potency entry is “inactive”.

As to `CC(C)C(=O)Nc1cccc(NC(=S)NC(=O)C(c2ccccc2)c2ccccc2)c1`, the Potency is 11.7 µM (active).

For `COCCN(C(=O)CC1CCCCC1)c1c(N)n(CC(C)C)c(=O)[nH]c1=O`, the Potency result is “inactive”.

In the case of `Cc1cc(NS(=O)(=O)c2ccc(NC(=O)C(C)Oc3cccc(C)c3C)cc2)nc(C)n1` (centres undefined), the Potency result was “inactive”.

Consider `c1ccc(-c2nnc(N3CCOCC3)c3ccccc23)cc1`, for which the Potency result was “inactive”.

Regarding `CSc1nc2ccc(C)cc2c(=O)n1-c1cccnc1`, the Potency entry was “inactive”.

For `COc1ccc(CN2CCCC(C(=O)N3CCCCC3)C2)cc1` (centres undefined), the Potency entry was “inactive”.

For the molecule `CN(Cc1ccccc1)C(=O)c1ccc(COc2ccccc2)cc1`, the Potency result is “inactive”.

For the molecule `COc1cc(OC)nc(N/N=C(\c2ccccc2)c2ccncc2)n1`, the Potency is 14.7 µM (active).

Regarding `COc1ccc(NC(=O)C2CCC(CNS(=O)(=O)c3csc(C(N)=O)c3)CC2)cc1OC` (centres undefined), the Potency result was “inactive”.

For `CCCCN1C(=O)C(=O)N(CC(=O)Nc2cccc(C(C)=O)c2)C1=O`, the Potency result is “inactive”.

Turning to `CCOc1ccc(/C=N/NC(N)=S)cc1`, the Potency result was “inactive”.

On to `CCCc1cc(=O)[nH]c2nnc(SCC(=O)Nc3nnc(SCC)s3)n12`, for which the Potency entry is “inactive”.

Consider `CCc1ccc(NC(=O)Nc2ccncc2)cc1`, for which the Potency is 13.1 µM (active).

For the molecule `COc1ccc(N(Cc2cc3ccc(C)cc3[nH]c2=O)S(=O)(=O)c2ccccc2)cc1`, the Potency result is “inactive”.

`Cc1ccc(C(=O)NCC(=O)OCc2nnc(-c3ccccc3)o2)cc1`: the Potency entry was “inactive”.

With `COc1ccc(S(=O)(=O)NNC(=O)Nc2ccc(C)cc2)c(OC)c1`, the Potency entry is “inactive”.

On to `O=C(O)c1c(NC(=O)N2CCCC2)sc2c1CCCC2`, for which the activity change, negative = inhibition is 0.211% [at 0.00184 µM].

Turning to `Cn1cccc1C(=O)N1CCc2ccccc2C1`, the Potency entry is “inactive”.

As for `CC(C(=O)N1CCN(c2ccccc2F)CC1)c1ccc([N+](=O)[O-])cc1` (centres undefined), the Potency entry is “inactive”.

As to `CC1CC2=C(CC1/C=N/NC(N)=S)C(C)(C)CCC2` (centres undefined), the Potency was 13.1 µM (active).
